From PubChem BioAssay
GRP78 ERSR act: ER stress response induction in glioma; U87-MG GRP78 promoter luciferase reporter, 16 h; Potency, µM, usual class: activators; 420,000 tested, 0.02% active; also: series mostly up to about 76 µM; nearly all actives have a fitted effect of over 35% in size
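Stably transfected U87-MG glioma cells carrying a GRP78-based luciferase sensor; 16 h compound incubation. Luminescence end-point read 10 min after Bright-Glo addition at room temperature.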
Sfp PPTase inh: inhibitors of Bacillus subtilis Sfp phosphopantetheinyl transferase | Q9F4F7 | Biochemical Sfp PPTase activity, qHTS | Potency, µM, most hits filed as inhibitors | 310,000 tested, 3.5% active;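 also: the enzyme is Sfp with the accession as filed and its product quenches rhodamine fluorescence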
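Reaction rates are the 30-min fluorescence difference (ex 525, em 598 nm) in wells containing 15 nM Sfp, 5 uM rhodamine-CoA and 12.5 uM BHQ-2-YbbR at pH 7.6 with 10 mM MgCl2.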
G9a inh: G9a (human) methyltransferase inhibition | Potency, µM (series often up to 102 µM), most hits filed as inhibitors | Q96KQ7 | G9a H3K9 monomethylation, AlphaScreen, 2 h | 350,000 tested, 8.8% active; also: nearly all actives have a fitted effect of over 75% in size
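G9a (20 nM) was preincubated 15 min with compound, then reacted 2 h at room temperature with 500 nM biotin-H3K9 peptide and 20 µM SAM. Monomethyl-H3K9 detected by AlphaScreen using anti-H3K9me1 antibody.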
ALOX12 inh: ALOX12 (human) lipoxygenase inhibition; Potency, µM (top dose mostly 108 µM), most hits filed as inhibitors; purified 12hLO, xylenol orange hydroperoxide absorbance; 580,000 tested, 1.1% active; AID 1671190
Target sequence (P18054 whole entry, looked up): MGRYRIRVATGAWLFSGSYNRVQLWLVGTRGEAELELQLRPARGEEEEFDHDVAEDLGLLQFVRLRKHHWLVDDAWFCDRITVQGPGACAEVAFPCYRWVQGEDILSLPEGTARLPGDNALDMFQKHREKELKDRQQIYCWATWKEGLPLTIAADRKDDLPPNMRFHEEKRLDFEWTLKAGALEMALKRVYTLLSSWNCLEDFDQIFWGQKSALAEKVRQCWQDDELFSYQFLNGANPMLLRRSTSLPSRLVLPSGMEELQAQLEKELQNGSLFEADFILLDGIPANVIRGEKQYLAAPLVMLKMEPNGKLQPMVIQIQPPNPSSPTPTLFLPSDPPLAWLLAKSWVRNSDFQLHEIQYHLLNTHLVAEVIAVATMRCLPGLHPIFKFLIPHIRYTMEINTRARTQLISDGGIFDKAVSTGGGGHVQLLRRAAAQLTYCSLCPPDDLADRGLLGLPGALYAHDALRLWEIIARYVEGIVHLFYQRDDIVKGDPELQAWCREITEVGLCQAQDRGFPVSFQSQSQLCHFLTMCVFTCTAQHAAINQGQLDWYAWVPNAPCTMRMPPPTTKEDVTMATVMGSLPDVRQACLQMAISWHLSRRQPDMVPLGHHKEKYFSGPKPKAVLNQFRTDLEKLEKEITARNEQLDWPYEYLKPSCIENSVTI
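Purified human 12hLO (150 nM final) in 25 mM Hepes, 0.01% Triton X-100, pH 7.0 was preincubated 15 min at room temperature with compound. Then 40 uM arachidonic acid was added, 30 min. Hydroperoxide was read by Fe-XO absorbance ratio 573/405 nm.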
VDR inh: inhibitors of human vitamin D receptor; P11473; VDR-SRC2-3 peptide fluorescence polarization, 2 h; Potency, µM, most hits filed as inhibitors; 400,000 tested, 0.93% active
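Compounds are added to VDR with labelled SRC2-3 coactivator peptide and held 2 h at room temperature. Inhibition of the VDR–peptide interaction is then read as a change in fluorescence polarization.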
USP1 UbRho: blocks human USP1/UAF1 cleavage of Ub-Rhodamine; Potency, µM (series often up to 114 µM), usual class: inhibitors; 50 tested, 50% active; AID 540327; shares compounds with VDR inh; Ub-Rhodamine cleavage, fluorescence kinetic read
VDR inh confirm: inhibits human vitamin D receptor, primary hit validation; shares compounds with VDR inh; Potency, µM, hits mostly inhibitors; 840 tested, 89% active; AID 602199; VDR-coactivator inhibition assay, qHTS confirmation
VDR FP: confirmation of human VDR-coactivator binding inhibitors, fluorescein label. shares compounds with VDR inh. AID 602200. 840 tested, 48% active. VDR-coactivator binding, fluorescein fluorescence polarization. Potency, µM (highest dose often 57.1 µM), hits mostly inhibitors
VDR bla: confirmation of human vitamin D receptor inhibitors in reporter cells | shares compounds with VDR inh | VDR beta-lactamase reporter cells, FRET ratio; cells co-treated with VDR agonist LG190178 | Potency, µM (highest dose often 46.1 µM), hits mostly inhibitors | 840 tested, 23% active
VDR cytotox: counter-screen for vitamin D receptor inhibitors: cytotoxicity; shares compounds with VDR inh; cytotoxicity counter-screen, cell viability, qHTS; Potency, µM (top dose mostly 48.3 µM), most hits filed as cytotoxic; 840 tested, 18% active; AID 602204; also: nearly all actives have a fitted effect of over 75% in size
A number is an active result; i = inactive; ? = inconclusive; nt = not tested or not shown; [ ] = dose if it differs, or a comment. The entries come from a sample that favours hits as a whole. Calls follow the shape of the dose curve; as a rule, active = well fitted curve in the direction sought with a large enough effect; inconclusive = small, poorly fitted or top-dose-only effect, or another doubt; inactive = no such curve, though single readings can be large; an effect the other way counts as inactive or inconclusive.

SMILES | GRP78 ERSR act | Sfp PPTase inh | G9a inh | ALOX12 inh | VDR inh | VDR inh confirm | VDR FP | VDR bla | VDR cytotox | others
CCN1C/C(=C/c2cccc([N+](=O)[O-])c2)C(=O)/C(=C/c2cccc([N+](=O)[O-])c2)C1 | i | i | i | i | 10µM | 3.4 | ? | 2.1µM | ?
COc1ccc(-c2cc(N)n(S(=O)(=O)c3c(F)c(F)c(F)c(F)c3F)n2)cc1OC | i | i | i | i | ? | 5 | 7.1µM | 5.8µM | 21µM
COc1ccc(/C=C/c2onc(C)c2S(=O)(=O)N2CCC(C(=O)N3CCCCC3)CC2)cc1 | i | nt | i | ? | i | nt | nt | nt | nt
CC1C/C(=C\c2cccnc2)C(=O)/C(=C/c2cccnc2)C1 (stereo not drawn) | i | ? | i | i | 35µM | 12 | ? | 2.1µM | ?
CCc1ccc(-c2cc(C(=O)Nc3cccnc3)c3ccccc3n2)cc1 | nt | nt | nt | i | nt | nt | nt | nt | nt
CC(C)(C)C(=O)N1CCN(Cc2ccco2)CC1 | nt | nt | nt | i | nt | nt | nt | nt | nt
CCOC(=O)CSC1=NC(=O)/C(=C\c2ccc(Cl)cc2)S1 | i | ? | 35µM | 45µM | 79µM | 8.4 | i | ? | ?
COc1ccc(-c2nn(-c3ccccc3)cc2/C=N/NC(=O)c2ccc(Br)o2)cc1 | i | i | i[12.7 µM] | i | i | nt | nt | nt | nt
O=C(/C=C/c1cccnc1)c1ccc(F)c(F)c1 | i | 63µM | 40µM | i | 45µM | ? | 8.9µM | ? | ?
Cc1cccc2c1NC(=O)/C2=C\C(=O)c1cccs1 | i | i | ? | i | ? | 6.3 | 8.9µM | 23µM | 30µM
CCOC(=O)c1ccc(N=Cc2nc(-c3ccccc3)oc2OC(C)=O)cc1 | i | i | 7.9µM | ? | 18µM | 4.2 | ? | i | i
CCOc1ccc(/C=C\c2nc(O)c([N+](=O)[O-])c(=O)[nH]2)cc1OCC | i | i | ? | i | ? | nt | nt | nt | nt
CCCc1nnc(NC(=O)c2nc(S(=O)(=O)Cc3ccc(C)cc3)ncc2Cl)s1 | i | i | 13µM | ? | 28µM | ? | 7.9µM | 18µM | 21µM
O=C(CCSc1nc(-c2ccc3c(c2)OCO3)cc(C(F)(F)F)n1)NCc1ccccc1 | i | i | i | i | i | nt | nt | nt | nt
COc1ccc(-c2cc(=O)n(-c3cccc(C)c3)[nH]2)cc1OC | nt | nt | nt | i | nt | nt | nt | nt | nt
O=C(CCn1ccn2nc3c(c2c1=O)CCCC3)Nc1cccc(C(F)(F)F)c1 | nt | nt | nt | i | nt | nt | nt | nt | nt
CC1=C(CO)C(=O)OC([C@@H](C)C2CC[C@H]3C4C[C@H]5O[C@]56[C@@H](O)C=CC(=O)[C@]6(C)C4CC[C@]23C)C1 (stereo partly drawn) | i | ? | i[12.7 µM] | ? | 18µM | 12 | 10µM | 5.8µM | ?
CC1=C(C)CS(=O)N(S(=O)(=O)c2ccc(Cl)cc2)C1 (stereo not drawn) | i | 3.5µM | 2.2µM | 40µM | 2.8µM | 1.2 | ? | i | 16µM
NS(=O)(=O)c1ccc(NC2=CC(=O)C(=O)c3ccccc32)cc1 | i | i | nt | ? | ? | 14 | 7.9µM | ? | ?
CCCOC(=O)c1c(NC(=O)C2CCCO2)sc(C(=O)OC)c1C (stereo not drawn) | i | 6.3µM | 3.5µM | ? | 79µM | 24 | ? | i | i
CC(=O)N(c1ccccc1)c1nc(/C=C/C(=O)O)cs1 | i | i | i | i | i | nt | nt | nt | nt
c1ccc(-c2ccc(C3=Nn4c(Cn5nnc6ccccc65)nnc4SC3)cc2)cc1 | i | 28µM | 8.9µM | i | ? | 14 | 10µM | i | i
COC(=O)/C=c1/sc2nc3ccccc3n2c1=O | i | 11µM | 2.5µM | ? | ? | 3.2 | 2.8µM | i | i
O=c1[nH]c2ccccc2c2ccccc12 | i | i | i[12.7 µM] | i | i | nt | nt | nt | nt
CN1c2cc(C(=O)N3CCN(c4cccc(Cl)c4)CC3)ccc2C(=O)N2CCCCC21 (stereo not drawn) | nt | nt | nt | i | nt | nt | nt | nt | nt
SMILES | GRP78 ERSR act | Sfp PPTase inh | G9a inh | ALOX12 inh | VDR inh | VDR inh confirm | VDR FP | VDR bla | VDR cytotox | others
N#C/C(=C\c1ccc(-c2cc(Cl)ccc2Cl)o1)C(=O)Nc1cccc2ncccc12 | i | nt | ? | nt | ? | nt | nt | nt | nt | USP1 UbRho=?
NC(=O)c1ccc(N=C2C(=O)Nc3ccc([N+](=O)[O-])cc32)cc1 | i | i | nt | i | ? | 0.63 | 0.71µM | i | i
Cc1ccc(/C=N/Nc2ccc3c(C(F)(F)F)cc(C(F)(F)F)nc3n2)cc1 | i | i | ? | nt | i | nt | nt | nt | nt
CC(=O)Nc1cccc(C(=O)/C=C/c2ccc(C)cc2)c1 | i | i | i | i | 25µM | 21 | ? | ? | ?
CN(C)c1ccc(C=Nc2ccc(N(C)C)cc2)cc1 | i | 22µM | ? | ? | ? | 10 | ? | i | i
CC(C(=O)NC1CCCCC1)(c1ccccc1)c1ccccc1 | nt | nt | nt | i | nt | nt | nt | nt | nt
Cc1ccccc1-c1nnn(Cc2cc(Cl)c3c(c2)OCCCO3)n1 | nt | nt | nt | i | nt | nt | nt | nt | nt
CN(C)CC(C)(C)CNS(=O)(=O)c1ccc(Cl)cc1 | i | i | i | i | i | nt | nt | nt | nt
CNCC12CC3CC(CC(C3)C1)C2 | nt | nt | nt | i | nt | nt | nt | nt | nt
COC(=O)[C@@H]1[C@@H](C#N)C2(c3ccccc3-c3ccccc32)N(c2ccc(Cl)cc2)N1C#N | i | ? | ? | ? | 25µM | 24 | ? | ? | ?
NC(=O)[C@@H](Cc1c[nH]c2ccccc12)NC(=O)[C@H]1CN(C(=O)c2cccc(F)c2)CCN1C(=O)c1cccs1 | nt | nt | nt | i | nt | nt | nt | nt | nt
